Source: PubChem (National Center for Advancing Translational Sciences (NCATS))
Mito fusion yeast: qHTS Assay for Small Molecule Inhibitors of Mitochondrial Division or Activators of Mitochondrial Fusion. S. cerevisiae fusion-defective mutant growth rescue, CellTiterGlo 48 h. 320,000 tested, 0.23% active. Potency, µM (titrated, usually from 46.1 µM), actives largely listed as activators. AID 485298, 2010; further: nearly all actives have a fitted effect of over 45% in size
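S. cerevisiae fusion-defective temperature-sensitive mutants (e.g. fzo1-1, mgm1-5) grown 48 h at 37C in YPEG (ethanol/glycerol non-fermentable) medium with 23 nl compound per well; growth rescue read as CellTiterGlo luminescence.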
aSyn rescue: qHTS of alpha-syn Inhibitors; Yeast expressing alpha-synuclein, growth rescue, BacTiter-Glo, 24 h; Potency, µM (highest dose often 46.1 µM), hits mostly activators; 370,000 tested, 0.14% active; AID 652106, 2013; further: nearly all actives have a fitted effect of over 65% in size
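Galactose-induced alpha-syn yeast (OD600=0.02, raffinose-pregrown) + pinned cpd, 24 hr, 30 deg C; growth by BacTiter-Glo luminescence. Growth restoration scores as activation.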
TDP-43 yeast inh: qHTS of TDP-43 Inhibitors | AID 652104, 2013 | 410,000 tested, 1.8% active | TDP-43 expressing yeast growth rescue, BacTiter-Glo, 24 h | Potency, µM (highest dose often 46.1 µM), actives largely listed as activators; further: nearly all actives have a fitted effect of over 50% in size
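Readout is BacTiter-Glo luminescence of cell growth, so inhibitors register as activators. TDP-43-expressing yeast at OD600=0.02 in galactose medium, after raffinose pregrowth to mid-log, were incubated with compound for 24 hr at 30 deg C.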
Abeta rescue: qHTS for compounds that reverse cellular toxicity of Amyloid beta (A-beta) peptide in yeast: Primary Screen; 410,000 tested, 0.063% active; yeast expressing A-beta42, growth rescue, OD600, 48 h; response scale: 0% DMSO, 100% iron-clioquinol control; Potency, µM (doses to about 46.1 µM), usual class: activators; AID 1347071, 2019; further: nearly all actives have a fitted effect of over 55% in size
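Yeast A-beta toxicity model in growth medium with pinned compounds, 48 h at 30 C; growth read as absorbance at 600 nm. Normalized to FeCl3/clioquinol equimolar mix (positive) and DMSO (negative).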
GRP78 ERSR act: qHTS for Inducers of the Endoplasmic Reticulum Stress Response (ERSR) in Human Glioma: qHTS; AID 602332, 2012; Potency, µM, hits mostly activators; U87-MG GRP78 promoter luciferase reporter, 16 h; 420,000 tested, 0.02% active; further: series mostly up to about 76 µM; nearly all actives have a fitted effect of over 35% in size
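ERSR induction read as luciferase luminescence (Bright-Glo, 10 min at room temperature) in stably transfected human U87-MG glioma cells exposed to compounds for 16 h, using GRP78 as sensor.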
A-T KAP1 phos: qHTS Assay for Identifying a Potential Treatment of Ataxia-Telangiectasia; F2112 A-T fibroblasts, KAP-1 phosphorylation AlphaLISA; neocarzinostatin DNA damage 30 min before lysis; Potency, µM (top dose mostly 57.5 µM), hits mostly activators; 320,000 tested, 0.19% active; further: nearly all actives have a fitted effect of over 45% in size
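hTERT-immortalized A-T patient fibroblasts (F2112), 500 cells/well in OPTI-MEM, 1% FBS, got compounds for 60 min, then NCS for 30 min at 37C. Lysates were then assayed for phospho-KAP-1 by AlphaLISA (anti-pKAP1 donor, anti-KAP1 acceptor beads), 6 hr at 25C.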
Hits are given with their value; 0 = inactive; ? = inconclusive; - = no result shown; [ ] = dose if it differs, or a comment. Rows were chosen to be rich in hits. Some 2.1% of all compounds tested hit in one or more screens of this group. The call rests on the fitted dose curve; in most records, active means well fitted curve in the direction sought with a large enough effect; inconclusive means small, poorly fitted or top-dose-only effect, or another doubt; inactive means no such curve, though single readings can be large; an effect the other way counts as inactive or inconclusive.

SMILES	Mito fusion yeast	aSyn rescue	TDP-43 yeast inh	Abeta rescue	GRP78 ERSR act	A-T KAP1 phos
COC(=O)c1ccc(Oc2ccc(S(=O)(=O)N3CCCCC3)cc2N)cc1	0	13µM	?	0	0	0
Cc1nc(CC(=O)N2CCC(n3c(C4CCC4)nc4cccnc43)CC2)cs1	-	-	-	-	0	-
CCOC(=O)c1ccc(NC(=O)Cn2ncc(Cl)c(Cl)c2=O)cc1	0	0	0[0.397 µM]	0	0	0
Cc1ccccc1CN1CCc2c(OCC(=O)N3CCCc4ccccc43)cccc2C1=O	?	0	13µM	0	0	0
CC(=O)Oc1ccc(-c2csc(Nc3ccccn3)n2)cc1	-	0	12.6µM	0	0	-
CC(=O)NCCNc1ncnc2ccc(-c3ccc(C(=O)N(C)C)cc3)cc12	-	-	-	-	0	-
COc1ccc(OC)c(CCNC(=O)CCc2cn(C)c3ccccc23)c1	0	0	0	0	0	0
O=C(OCC(=O)C12CC3CC(CC(C3)C1)C2)c1ccc(O)cc1	-	0	11µM	0	0	0
O=C1c2ccccc2C(=O)N1CCc1c(-c2ccccc2)[nH]c2ccccc12	-	0	11µM	0	0	-
Cc1ccc(NC(=O)C2CCCN(c3cnccn3)C2)cc1Cl (configuration not stated)	-	-	22µM	0	0	-
CC1(C(=O)Nc2ccc(Cl)c(C(F)(F)F)c2)Cc2c(-c3ccccc3)ccnc2O1 (configuration not stated)	-	0	0	0	0	-
COC(=O)[C@@H]1CCCN1Cc1ccc2c(c1)CN(Cc1cc(OC)c3c(c1)OCO3)CCO2	-	-	-	-	0	-
C=C1C(=O)[C@]23C[C@H]1CC[C@H]2[C@]1(C)[C@@H](OC(C)=O)CC[C@@](C)(C(=O)O)[C@H]1C[C@@H]3O	-	?	11µM	0	0	-
Cc1csc2nc(-c3cccc(NC(=O)c4ccccc4F)c3)cn12	-	0	0	0	0	-
CCC1CN(C(=O)Nc2ccc(C(=O)O)cc2)c2cc(Cl)ccc2O1 (configuration not stated)	-	-	13µM	0	0	-
COC(=O)C1CCN(Cc2ccc3c(c2)CN(C(=O)c2cc(C)nc(C)n2)CCO3)CC1	-	-	-	-	0	-
COc1ccc(C2=Nn3c(nnc3-c3ccco3)SC2)cc1	0	0	22µM	0	0	0
COCCN(Cc1cn(C)nc1-c1ccccc1F)C(C)C	5.6µM	0	0	0	0	0
COc1ccc(S(=O)(=O)N2CCC(N3CCN(Cc4ccccc4)C(=O)C3=O)CC2)cc1	-	-	0	0	0	-
CCOC(=O)C1CCN(CC(C)(C)NS(=O)(=O)c2ccc(C)cc2)CC1	3.5µM	0	0	0	0	0
C=CCn1c(C)cc(C(=O)COc2ncnc3sccc23)c1C	0	0	0	0	0	0
CNC(=O)c1ccc2c(c1)N(Cc1cc(C)ccc1C)C(=O)c1ccccc1S2	-	-	16µM	0	-	-
COc1ccccc1Cn1c(CNS(=O)(=O)c2ccc(Cl)s2)nc2cccnc21	-	-	0	0	0	-
C[C@H](CO)N1C[C@H](C)[C@@H](CN(C)S(=O)(=O)c2ccccc2F)Oc2ncc(Br)cc2C1=O	-	0	0	0	0	-
NC(=O)CSc1ccc2nnc(-c3ccncc3)n2n1	-	0	-	-	0	-
Cc1csc2nc(-c3cccc(NC(=O)c4ccccc4Cl)c3)cn12	-	0	20µM	0	0	-
